This is an account of results in PubChem BioAssay (NCATS).

The target of assay [1] is ATP-dependent 6-phosphofructokinase (Trypanosoma brucei brucei) (UniProt O15648). The assay can be described thus: qHTS Assay to Find Inhibitors of T. brucei phosphofructokinase: hit validation (AID 492961).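 Further: luminescence reports ADP formed as PFK phosphorylates fructose-6-phosphate with ATP.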 The settings on record: T. brucei PFK, ADP-Glo luminescence; series mostly up to 51.4 µM. In a few lines: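 In this biochemical qHTS validation, titrated compounds were tested against 1.25 nM PFK with 0.1 mM ATP and 0.5 mM F6P. Percent activity came from controls lacking or containing enzyme.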
ATP-dependent 6-phosphofructokinase (Trypanosoma brucei brucei), sequence (O15648 whole entry, looked up): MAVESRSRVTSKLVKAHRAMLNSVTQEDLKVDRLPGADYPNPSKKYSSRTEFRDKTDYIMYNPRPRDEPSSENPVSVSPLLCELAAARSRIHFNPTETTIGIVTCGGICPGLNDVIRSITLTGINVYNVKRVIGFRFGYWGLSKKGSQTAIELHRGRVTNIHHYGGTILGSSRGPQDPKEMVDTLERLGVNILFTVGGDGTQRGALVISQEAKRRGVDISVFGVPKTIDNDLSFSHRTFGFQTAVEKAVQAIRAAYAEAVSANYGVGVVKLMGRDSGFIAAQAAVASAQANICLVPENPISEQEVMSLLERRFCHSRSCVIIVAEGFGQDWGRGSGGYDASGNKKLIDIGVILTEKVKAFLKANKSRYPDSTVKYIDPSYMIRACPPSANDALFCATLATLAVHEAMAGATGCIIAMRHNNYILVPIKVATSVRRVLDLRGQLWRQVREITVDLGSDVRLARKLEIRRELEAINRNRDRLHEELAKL
(In general: Quantitative high-throughput screening tests each substance at several concentrations.)

Assay [2] addresses Tumor susceptibility gene 101 protein (Homo sapiens) (UniProt Q99816). The assay can be described thus: qHTS Validation Assay for Iinhibitors of HIV-1 Budding by Blocking the Interaction of PTAP/TSG101 (AID 485342; calls by dose curve). The settings on record: TSG101-PTAP binding, fluorescence polarization, 4-point titration; series mostly up to 115 µM. In a few lines:
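Fluorescence anisotropy measured PTAP-Tsg101 interaction. Final concentrations were 10 uM protein domain and 50 nM labeled peptide, equilibrated 20 min at room temperature.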

In assay [3] the target is Beta-2 adrenergic receptor (Homo sapiens) (UniProt P07550). The experiment in a line: qHTS validation assay of beta-arrestin-biased ligands of beta2-adrenergic receptor (AID 485366). The settings on record: cell-based beta-arrestin recruitment to ADRB2, qHTS; series mostly up to 46.1 µM. In outline:
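Agonism was measured as beta-arrestin recruitment to recombinant beta2-AR, releasing tTA to drive luciferase. Cells were exposed for 18 hr at 37 degrees C to a series up to 46 microM. %Activity from corrected luminescence gave concentration-response curves.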

Assay [4] concerns the target ATP-dependent 6-phosphofructokinase (Trypanosoma brucei brucei) (UniProt O15648). The assay can be described thus: qHTS Validation Assay to Find Inhibitors of T. brucei phosphofructokinase (AID 485368). The settings on record: T. brucei PFK enzyme assay, qHTS 7-point titration; at 57.5 µM (top of the series). In a few lines:
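ADP-Glo luminescence, two-step: residual ATP depleted, then ADP converted to ATP for luciferase. Enzyme 1.25 nM, F6P 0.5 mM, ATP 0.1 mM, pH 8.0 TEA buffer, 45 min RT. Curves fitted and classed by quality and efficacy.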

Assay [5] has as its target Thioredoxin reductase 1, cytoplasmic (Rattus norvegicus) (UniProt O89049). The experiment in a line: qHTS Assay for Substrates of Mammalian Selenoprotein Thioredoxin Reductase 1 (TrxR1) (AID 488772).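 Further: a drop in NADPH fluorescence below the no-compound background marks a TrxR1 substrate.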 The settings on record: purified TrxR1, NADPH consumption substrate assay; series mostly up to 57.1 µM. In outline: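 In this dual-purpose format, potential substrates are identified from the first fluorescence read after selenite addition, not from the 8-minute delta. Rat enzyme is preincubated with NADPH and then with compound at ~22 deg C.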

For assay [6] the target is unchanged. The experiment in a line: qHTS Assay for Inhibitors of Mammalian Selenoprotein Thioredoxin Reductase 1 (TrxR1) (AID 488773).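 Further: drop in NADPH fluorescence over an 8 min run after selenite addition; nearly all actives have a fitted effect of over 40% in size.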 As to conditions: purified TrxR1 enzyme activity; series mostly up to 57.1 µM. In a few lines: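 Inhibition is scored from the loss of NADPH fluorescence between first and last reads of an 8-min kinetic run. Selenite (400 uM) was the substrate, added after 15 min compound preincubation at room temperature.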

The target of assay [7] is Flap endonuclease 1 (Homo sapiens) (UniProt P39748). The experiment in a line: qHTS Validation Assay for the Inhibitors of Human Flap endonuclease 1 (FEN1) (AID 488816). The settings on record: FEN1 nuclease activity, fluorogenic DNA substrate; series mostly up to 57.1 µM. In outline:
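qHTS format: compounds and 10 nM FEN1 incubated 15 min at room temperature before adding 50 nM substrate. Cleavage followed by reads at 0 and 15 min; normalized data fitted to a four-parameter Hill curve.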

Assay [8] concerns the target M-phase phosphoprotein 8 (Homo sapiens) (UniProt Q99549). The assay can be described thus: qHTS Validation Assay for Inhibitors for MPP8 Chromodomain Interactions with Methylated Histone Tails (AID 488949).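 Further: AlphaScreen signal from MPP8 chromodomain bound to biotinylated H3K9me3 peptide; top concentration of the series differs between compounds; nearly all actives have a fitted effect of over 55% in size.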 As to conditions: AlphaScreen MPP8 binding to H3K9me3 peptide; series mostly up to 114 µM. In outline: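 Disruption of the preformed MPP8–trimethyl-H3K9 peptide complex (both 50 nM, 30 min, RT) is measured after 30 min compound exposure, using AlphaScreen proximity beads; aurintricarboxylic acid titration serves as plate control.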

Assay [9] has as its target Chromobox protein homolog 1 (Homo sapiens) (UniProt P83916). The experiment in a line: qHTS Validation Assay for Inhibitors of HP1-beta Chromodomain Interactions with Methylated Histone Tails (AID 488953).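 Further: loss of AlphaScreen luminescence from HP1-beta binding biotinylated H3K9me3 peptide; nearly all actives have a fitted effect of over 50% in size.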 As to conditions: HP1-beta chromodomain / methylated histone peptide binding assay; series mostly up to 114 µM. In a few lines:
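AlphaScreen proximity readout: streptavidin donor and Ni-chelate acceptor beads, 10 ug/mL final, 30 min dark, RT. Complex of 50 nM HP1-beta and 50 nM b-H3(1-18)K9me3 formed 30 min, then compound-treated 30 min; PBS pH 7.4/0.01% Tween-20.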

For assay [10], the target named is Methanococcus maripaludis chaperonin (MmCpn) (UniProt Q6LX38). The experiment in a line: High-Throughput Screening for Modulators of Cytosolic Chaperonin Activity: MmCpn Primary Screen (AID 488978). The settings on record: Purified MmCpn ATPase activity, ADP HTRF detection, 10 min; series mostly up to 76.9 µM. In a few lines: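 Measures ATPase turnover of the M. maripaludis chaperonin (50 nM final) against 30 uM ATP over 10 min at 37C, with compound added 5 min beforehand at room temperature. ADP is quantified by HTRF immunodetection.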
Methanococcus maripaludis chaperonin (MmCpn), sequence (Q6LX38 1-543): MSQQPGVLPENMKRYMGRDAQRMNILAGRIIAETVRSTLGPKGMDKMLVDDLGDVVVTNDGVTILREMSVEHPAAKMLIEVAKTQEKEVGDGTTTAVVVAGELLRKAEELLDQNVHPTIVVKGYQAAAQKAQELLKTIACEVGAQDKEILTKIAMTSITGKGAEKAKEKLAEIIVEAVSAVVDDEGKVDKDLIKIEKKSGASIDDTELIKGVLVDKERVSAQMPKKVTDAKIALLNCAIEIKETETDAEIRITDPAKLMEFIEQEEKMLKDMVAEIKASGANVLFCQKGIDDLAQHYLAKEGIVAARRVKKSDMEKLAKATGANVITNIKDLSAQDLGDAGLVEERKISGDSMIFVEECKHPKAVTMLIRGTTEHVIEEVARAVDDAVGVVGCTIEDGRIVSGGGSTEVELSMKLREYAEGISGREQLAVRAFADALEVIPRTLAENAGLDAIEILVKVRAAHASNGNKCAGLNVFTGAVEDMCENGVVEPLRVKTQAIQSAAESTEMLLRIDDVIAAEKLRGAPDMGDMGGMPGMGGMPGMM

The target of assay [11] is Thyrotropin receptor (Homo sapiens) (UniProt P16473). The experiment in a line: qHTS Assay for Antagonists of the Thyroid Stimulating Hormone Receptor (AID 488980). The settings on record: TSHR-expressing cells, cAMP antagonist read-out; series mostly up to 57.5 µM. In outline: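 Cells expressing human TSHR (HEK293) are dispensed in HBSS/HEPES containing 70 uM RO 20-1724, compound is added, then TSH at EC80 (4 nM final). Antibody in lysis buffer follows, 30 minutes at room temperature before HTRF detection.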
Thyrotropin receptor (Homo sapiens), sequence (P16473 whole entry, looked up): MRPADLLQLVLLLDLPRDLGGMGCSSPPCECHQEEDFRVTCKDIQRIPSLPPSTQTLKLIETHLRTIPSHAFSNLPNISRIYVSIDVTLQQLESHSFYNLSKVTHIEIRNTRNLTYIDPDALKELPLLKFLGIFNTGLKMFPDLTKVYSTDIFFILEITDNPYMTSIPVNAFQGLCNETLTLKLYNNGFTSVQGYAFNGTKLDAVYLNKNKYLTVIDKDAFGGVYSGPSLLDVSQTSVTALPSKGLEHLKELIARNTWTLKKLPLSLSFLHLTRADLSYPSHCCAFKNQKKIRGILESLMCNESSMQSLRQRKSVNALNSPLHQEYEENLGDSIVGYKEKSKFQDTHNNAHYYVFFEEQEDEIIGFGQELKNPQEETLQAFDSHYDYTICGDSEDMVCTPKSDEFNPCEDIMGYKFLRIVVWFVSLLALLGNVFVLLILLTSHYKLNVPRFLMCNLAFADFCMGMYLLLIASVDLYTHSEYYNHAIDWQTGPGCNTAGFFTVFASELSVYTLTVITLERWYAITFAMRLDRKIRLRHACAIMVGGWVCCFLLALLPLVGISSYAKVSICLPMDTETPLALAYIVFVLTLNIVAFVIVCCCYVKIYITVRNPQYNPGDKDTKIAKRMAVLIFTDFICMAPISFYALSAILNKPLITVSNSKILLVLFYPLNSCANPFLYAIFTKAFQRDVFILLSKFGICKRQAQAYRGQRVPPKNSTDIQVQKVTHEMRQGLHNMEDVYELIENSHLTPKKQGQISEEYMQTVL

Assay [12] deals with D(1A) dopamine receptor (Homo sapiens) (UniProt P21728). The experiment in a line: HTS Assay for Allosteric Agonists of the Human D1 Dopamine Receptor: Primary Screen for Agonists (AID 488981). The settings on record: Inducible HEK293 T-REx D1 cells, calcium-flux fluorescence, 180 s kinetic; series mostly up to 41.8 µM. In a few lines: (§1)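 Calcium flux in an inducible, force-coupled HEK293 Trex D1 line (overnight at 30 C): agonist mode is the 180 s kinetic read after compound; potentiator mode is the following 180 s read after dopamine at EC20.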
D(1A) dopamine receptor (Homo sapiens), sequence (P21728 whole entry, looked up): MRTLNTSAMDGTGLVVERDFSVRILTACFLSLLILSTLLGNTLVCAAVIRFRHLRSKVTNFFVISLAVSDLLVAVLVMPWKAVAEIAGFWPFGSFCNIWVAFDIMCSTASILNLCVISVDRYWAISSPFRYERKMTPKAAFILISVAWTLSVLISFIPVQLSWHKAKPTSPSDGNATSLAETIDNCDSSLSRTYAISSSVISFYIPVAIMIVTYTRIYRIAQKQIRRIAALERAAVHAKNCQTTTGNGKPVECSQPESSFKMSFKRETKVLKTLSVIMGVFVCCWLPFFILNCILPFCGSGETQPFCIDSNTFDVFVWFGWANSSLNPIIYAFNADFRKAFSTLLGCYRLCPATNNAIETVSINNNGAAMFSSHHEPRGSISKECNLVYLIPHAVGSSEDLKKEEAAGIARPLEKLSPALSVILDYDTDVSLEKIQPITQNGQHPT

The target is the same in assay [13]. The assay can be described thus: HTS Assay for Allosteric Agonists of the Human D1 Dopamine Receptor: Primary Screen for Potentiators (AID 488982). The settings on record: HEK293 T-REx D1 inducible cells, calcium flux, kinetic fluorescence; series mostly up to 8.37 µM. In outline: as §1
In general terms: Calcium flux is commonly read through the fluorescence of an indicator in the cells.

Assay [14] shares this target. The assay can be described thus: HTS Assay for Allosteric Agonists of the Human D1 Dopamine Receptor: Primary Screen for Antagonists (AID 488983).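 Further: calcium flux response to an EC80 dopamine challenge measured with no-wash dye; nearly all actives have a fitted effect of over 65% in size.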 The settings on record: D1 receptor cell assay, antagonist mode, qHTS titration; series mostly up to 41.8 µM. In outline: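 Calcium flux readout, no-wash dye, inducible HEK293 T-REx D1 line (force-coupled). Compound added after 10 s baseline, 180 s kinetic read; then dopamine at EC80, further 180 s read.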

A short description of assay [15]: Validation screen for small molecules that induce genotoxicity in human embryonic kidney (HEK293T) cells expressing luciferase-tagged ELG1 (AID 493106). Further: potency means the concentration at half of the fitted maximal effect. As to conditions: luminescence. In a few lines:
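qHTS format; 2,000 HEK293T ELG1-luc cells/well; 23 nL compound via pin tool; 16 hr, 37 °C/5% CO2; ONE-Glo, 30 min RT; luminescence read.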

For assay [16], the target named is Thyrotropin-releasing hormone receptor (Homo sapiens) (UniProt P34981). The assay can be described thus: qHTS for Small Molecule Agonists and Allosteric Enhancers of Human TRH Receptor: Validation Screen for Agonists (AID 493127;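 active means calcium activation more than 3 SD above the typical response in the agonist read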;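 further: intracellular calcium rise by fluo-8 fluorescence before TRH EC20 addition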). The settings on record: TRH receptor agonist cell assay; at 2 µM; stronger effect = higher value. In a few lines: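 Read-out: intracellular calcium release measured kinetically by FDSS (fluo-8, ex 480/em 530 nm), 1 reading/s after a 10-cycle baseline. TRHR cells, 2000/well, cultured 18 h at 33.5C, dye-loaded at room temp. Compound-evoked positive calcium signal flags agonists.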
Thyrotropin-releasing hormone receptor (Homo sapiens), sequence (P34981 whole entry, looked up): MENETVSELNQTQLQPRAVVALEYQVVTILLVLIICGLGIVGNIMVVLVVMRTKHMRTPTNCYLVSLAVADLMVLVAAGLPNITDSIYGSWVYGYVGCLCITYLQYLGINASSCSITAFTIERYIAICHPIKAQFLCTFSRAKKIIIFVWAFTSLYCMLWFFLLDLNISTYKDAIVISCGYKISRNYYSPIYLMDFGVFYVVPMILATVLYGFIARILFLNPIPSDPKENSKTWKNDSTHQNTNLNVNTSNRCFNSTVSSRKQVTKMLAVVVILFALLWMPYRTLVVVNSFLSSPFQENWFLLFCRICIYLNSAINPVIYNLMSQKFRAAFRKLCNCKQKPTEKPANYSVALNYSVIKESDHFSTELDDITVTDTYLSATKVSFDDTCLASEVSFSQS

Assay [17] is described as follows: Nrf2 qHTS screen for inhibitors: Validation (AID 493153; active means well fitted inhibition curve with a large enough effect in the main read-out, with a control signal flat, not every such curve was filed as active). The settings on record: A549 ARE-Fluc reporter, 18-24 h; viability change: measured here: cytotoxicity max response; luciferase luminescence, at 46.1 µM (top of the series). In a few lines: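 Concentration-response test in A549 ARE_Fluc reporter cells (5% FBS OPTI-MEM), compound exposure 18-24 h at 37°C, 5% CO2. Cell viability measured first by CellTiter-Fluor fluorescence; ARE-driven luciferase luminescence then measured as Nrf2 activity.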

The nature of assay [18]: Quantitative high throughput screen for delayed death inhibitors of the malarial parasite plastid, 96 hour incubation (AID 488745). Further: potency means the concentration at half of the fitted maximal effect; nearly all actives have a fitted effect of over 70% in size. The settings on record: Plasmodium falciparum growth. In a few lines: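 Luciferase-expressing P. falciparum, infected RBCs 2% Hct/0.1% parasitemia (final); 96 h cpd exposure, 37 C, 5% CO2; RPMI 1640 + 0.5% Albumax, bicarbonate, gentamycin. Readout: luminescence loss = growth inhibition.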

Assay [19] in a line: Quantitative high throughput screen for delayed death inhibitors of the malarial parasite plastid, 48 hour incubation (AID 488752). Further: potency means the concentration at half of the fitted maximal effect; nearly all actives have a fitted effect of over 65% in size. The settings on record: Plasmodium falciparum growth. In a few lines:
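Luciferase-expressing P. falciparum in RBCs, 2% Hct, 0.1% parasitemia final; RPMI 1640 + 0.5% Albumax; 48 h, 37 C, 5% CO2; luminescence readout, signal drop = growth inhibition.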

In assay [20] the target is Transient receptor potential cation channel subfamily V member 1 (Homo sapiens) (UniProt Q8NER1). The experiment in a line: HTS Assay for Compounds that Act as Enhancers of the Vanilloid Receptor 1 (AID 488979). The settings on record: TRPV1-expressing cells, enhancer of channel activity, stimulated with capsaicin at EC20; series mostly up to 41.7 µM. In a few lines:
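Calcium influx kinetics via Fluo-8 (480/520 nm) in TRPV1-expressing cells, 2000/well cultured overnight at 35.5C. Compound-alone read 3 min (agonist phase), followed by EC20 capsaicin challenge for 2 min (enhancer phase).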

Molecules are shown by their SMILES. Records with an inconclusive call do not appear. Entries that show only a call come without a potency. The source made the active and inactive calls. Unless noted, the call rests on the fitted dose curve; in most records, active means well fitted curve in the direction sought with a large enough effect; inconclusive means small, poorly fitted or top-dose-only effect, or another doubt; inactive means no such curve, though single readings can be large; an effect the other way counts as inactive or inconclusive.

M-phase phosphoprotein 8 (Homo sapiens), sequence (Q99549 whole entry, looked up): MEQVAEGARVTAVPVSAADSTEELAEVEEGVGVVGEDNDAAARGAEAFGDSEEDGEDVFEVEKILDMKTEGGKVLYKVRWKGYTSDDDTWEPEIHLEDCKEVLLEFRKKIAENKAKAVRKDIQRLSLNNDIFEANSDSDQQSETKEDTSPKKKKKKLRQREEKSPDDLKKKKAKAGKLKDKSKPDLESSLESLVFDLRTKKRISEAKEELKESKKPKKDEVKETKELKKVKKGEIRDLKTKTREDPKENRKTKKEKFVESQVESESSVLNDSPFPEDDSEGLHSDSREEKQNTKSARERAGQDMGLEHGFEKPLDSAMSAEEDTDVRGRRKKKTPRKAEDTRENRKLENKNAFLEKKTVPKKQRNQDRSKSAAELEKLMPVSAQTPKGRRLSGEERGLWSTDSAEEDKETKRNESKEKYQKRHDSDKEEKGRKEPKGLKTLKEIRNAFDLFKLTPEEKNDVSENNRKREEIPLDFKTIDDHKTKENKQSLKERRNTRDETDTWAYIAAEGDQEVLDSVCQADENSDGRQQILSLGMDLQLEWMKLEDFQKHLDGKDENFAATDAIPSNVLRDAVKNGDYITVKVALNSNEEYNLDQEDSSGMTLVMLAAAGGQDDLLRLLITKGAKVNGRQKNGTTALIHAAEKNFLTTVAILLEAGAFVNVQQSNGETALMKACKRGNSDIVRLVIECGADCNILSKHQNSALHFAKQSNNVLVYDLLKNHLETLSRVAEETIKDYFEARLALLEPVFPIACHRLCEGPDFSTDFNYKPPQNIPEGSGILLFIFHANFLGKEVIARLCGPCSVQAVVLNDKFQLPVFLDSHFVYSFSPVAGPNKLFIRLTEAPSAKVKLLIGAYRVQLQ
Thioredoxin reductase 1, cytoplasmic (Rattus norvegicus), sequence (O89049 whole entry, looked up): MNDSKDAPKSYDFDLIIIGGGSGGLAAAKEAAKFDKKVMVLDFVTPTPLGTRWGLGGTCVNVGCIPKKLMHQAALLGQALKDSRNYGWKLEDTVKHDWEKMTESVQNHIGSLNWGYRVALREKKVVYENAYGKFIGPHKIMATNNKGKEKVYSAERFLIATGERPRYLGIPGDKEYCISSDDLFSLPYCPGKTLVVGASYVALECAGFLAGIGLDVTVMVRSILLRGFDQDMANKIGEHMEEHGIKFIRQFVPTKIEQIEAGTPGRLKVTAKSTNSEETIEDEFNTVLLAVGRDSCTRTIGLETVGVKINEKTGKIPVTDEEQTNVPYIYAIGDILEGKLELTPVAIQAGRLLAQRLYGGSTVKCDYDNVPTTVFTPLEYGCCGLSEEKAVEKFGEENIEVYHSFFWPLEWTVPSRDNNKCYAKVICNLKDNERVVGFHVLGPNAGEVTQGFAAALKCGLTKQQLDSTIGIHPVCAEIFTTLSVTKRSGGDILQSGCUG
Chromobox protein homolog 1 (Homo sapiens), sequence (P83916 whole entry, looked up): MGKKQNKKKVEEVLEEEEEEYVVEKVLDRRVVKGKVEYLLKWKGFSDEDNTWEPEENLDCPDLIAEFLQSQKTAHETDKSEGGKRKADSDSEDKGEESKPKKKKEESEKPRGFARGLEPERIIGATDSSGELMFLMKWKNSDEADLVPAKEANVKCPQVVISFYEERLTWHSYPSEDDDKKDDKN
Beta-2 adrenergic receptor (Homo sapiens), sequence (P07550 whole entry, looked up): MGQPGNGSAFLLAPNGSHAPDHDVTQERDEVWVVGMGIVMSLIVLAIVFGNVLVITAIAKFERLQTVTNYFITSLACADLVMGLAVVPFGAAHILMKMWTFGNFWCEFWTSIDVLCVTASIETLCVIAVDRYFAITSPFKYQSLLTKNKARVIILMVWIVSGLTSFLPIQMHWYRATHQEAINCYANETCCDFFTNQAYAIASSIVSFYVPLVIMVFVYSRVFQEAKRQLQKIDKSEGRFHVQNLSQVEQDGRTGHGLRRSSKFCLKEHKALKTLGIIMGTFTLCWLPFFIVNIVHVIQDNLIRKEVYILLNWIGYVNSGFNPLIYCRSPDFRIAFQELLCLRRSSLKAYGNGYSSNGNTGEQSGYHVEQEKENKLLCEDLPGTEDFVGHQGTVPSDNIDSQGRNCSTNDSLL
Flap endonuclease 1 (Homo sapiens), sequence (P39748 whole entry, looked up): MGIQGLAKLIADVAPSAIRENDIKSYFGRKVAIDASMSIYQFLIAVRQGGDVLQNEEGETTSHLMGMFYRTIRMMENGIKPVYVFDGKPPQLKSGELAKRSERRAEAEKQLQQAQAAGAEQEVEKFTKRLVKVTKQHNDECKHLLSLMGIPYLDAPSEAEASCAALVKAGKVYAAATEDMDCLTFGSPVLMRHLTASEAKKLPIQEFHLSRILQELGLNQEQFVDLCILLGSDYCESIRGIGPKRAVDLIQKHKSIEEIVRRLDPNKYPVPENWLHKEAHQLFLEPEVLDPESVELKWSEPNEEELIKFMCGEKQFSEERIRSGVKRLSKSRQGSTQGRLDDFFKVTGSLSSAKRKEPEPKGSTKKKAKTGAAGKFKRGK

As to `COC(=O)C1=C(C)NC(C)=C(C(=O)OCCN2CCN(C(c3ccccc3)c3ccccc3)CC2)C1c1cccc([N+](=O)[O-])c1` (centres undefined), in assay [1], the molecule was classed as inactive.
Regarding `O=c1c2ccccc2nc2n1CCc1c-2[nH]c2ccccc12`, the molecule was classed as inactive in [2], in [3], in [4], in assay [5], in [6] and in assay [7]. The outcome in [8], in [9], in assay [10], in [11], in [12] and in assay [13] was inactive. Also, the outcome in assay [14] and in assay [17] was inactive. Further, in assay [15], the Potency is 8.2 µM (active). Besides, in assay [16], the activation was -4.5% (inactive). Further, the viability change in assay [17] is -3.53%.
As for `CCC1=C[C@@H]2CN(C1)Cc1c([nH]c3ccccc13)[C@@](C(=O)OC)(c1cc3c(cc1OC)N(C)[C@@H]1[C@@](O)(C(=O)OC)[C@H](OC(C)=O)[C@]4(CC)C=CCN5CC[C@]31[C@@H]54)C2`, the molecule was called inactive in assay [1].
Regarding `CC[C@H]1CN2CCc3cc(OC)c(OC)cc3[C@H]2C[C@@H]1C[C@@H]1NCCc2cc(OC)c(OC)cc21`, the molecule was classed as inactive in assay [1].
Still for that read-out and setting: the entry for `Nc1ccc(S(=O)(=O)Nc2ncccn2)cc1` is “inactive”.
For `CC[C@H](CO)Nc1nc(NCc2ccccc2)c2ncn(C(C)C)c2n1`, the Potency was 1.04 µM (active) in [18] and 4.65 µM (active) in assay [19]. The molecule was classed as inactive in assay [8], in [20] and in [11]. Moreover, the activation in assay [16] is 0.312% (inactive).
Consider `COc1cc(C(=O)NS(=O)(=O)c2ccccc2C)ccc1Cc1cn(C)c2ccc(NC(=O)OC3CCCC3)cc12`, for which, in assay [1], the outcome was inactive.
On the same count and under the same terms, the entry for `COc1c(N2C[C@@H]3CCCN[C@H]3C2)c(F)cc2c(=O)c(C(=O)O)cn(C3CC3)c12` is “inactive”.
Consider `CN1c2cc(O)c(N=NC(N)=O)cc2CC1S(=O)(=O)O` (centres undefined), for which the molecule was classed as inactive in assay [1].
As for `O=c1[nH]c(=O)n(C2CCCO2)cc1F` (centres undefined), the molecule was classed as inactive in assay [1].
Regarding `O=C(O)CO.[NH2-].[NH2-].[Pt+2]`, in [1], the call was inactive.
The same measure, in the same setting: to `CC1(C)O[C@@H]2C[C@@H]3[C@H]4C[C@@H](F)C5=CC(=O)C=C[C@]5(C)[C@@]4(F)[C@@H](O)C[C@]3(C)[C@]2(C(=O)CO)O1` belongs “inactive”; to `Nc1ccn([C@@H]2O[C@H](CO)[C@H](O)C2(F)F)c(=O)n1`, “inactive”.
As to `C[C@H]1C[C@@H]2[C@@H]([C@@H](O)C[C@@]3(C)[C@H]2CC[C@]3(O)C(=O)CO)[C@@]2(C)C=CC(=O)C=C12`, in [1], the call was inactive.
In the case of `COC(=O)C[C@](O)(CCCC(C)(C)O)C(=O)O[C@@H]1C(OC)=C[C@]23CCCN2CCc2cc4c(cc2[C@H]13)OCO4`, the result in assay [1] was inactive.
On the same count and under the same terms, to `Nc1ccn([C@@H]2CS[C@H](CO)O2)c(=O)n1` belongs “inactive”; to `CC=CC1=C(C(=O)O)N2C(=O)[C@H](NC(=O)[C@H](N)c3ccc(O)cc3)[C@@H]2SC1`, “inactive”; to `CC(C)(C)NC(=O)[C@H]1CN(Cc2cccnc2)CCN1C[C@@H](O)C[C@@H](Cc1ccccc1)C(=O)N[C@H]1c2ccccc2C[C@H]1O`, “inactive”.
